Among all 340,000 compounds or so, about 930 (0.27%) were called active.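 How the source made its calls: active means inhibition above the screen-wide average of all tested compounds plus 3 SD (cut at about 25% in these data); inactive means the rest.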 The sample as a whole holds a higher share of actives than the screen did.
biological target: Platelet-activating factor acetylhydrolase IB subunit alpha1 (Homo sapiens) (UniProt Q15102); assay: PAFAH1B3 enzyme inhibitors, primary screen, biochemical, fluorescence polarization, human (AID 492972); conditions: recombinant PAFAH1B3, FP-rhodamine probe, at 3.39 µM, hits give high values;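 further: 0% = enzyme with DMSO only and 100% = wells lacking PAFAH1B3 protein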
Sequence (Q15102 whole entry, looked up): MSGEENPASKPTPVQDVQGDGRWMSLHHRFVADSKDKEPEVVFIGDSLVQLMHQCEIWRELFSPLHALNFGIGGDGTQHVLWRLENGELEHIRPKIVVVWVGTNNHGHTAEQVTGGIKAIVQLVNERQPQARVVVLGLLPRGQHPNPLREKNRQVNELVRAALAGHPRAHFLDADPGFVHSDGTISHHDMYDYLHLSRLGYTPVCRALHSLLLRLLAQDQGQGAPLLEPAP

inhibition, active:
ON=C1/C(=N\O)CC2(C/C1=N/O)OCCO2 32.1%
CC(=O)N(C1=C(Cl)C(=O)c2ccccc2C1=O)c1ccc(C(=O)O)cc1 39%
CC(C)n1cnc2c(NCc3ccccc3)cc(OCC3CCN(C)CC3)cc21 49.8%
O=C(NC1=CC(=O)c2ccccc2C1=O)c1ccccc1 28.6%
Nc1ccc2nc3c(=O)[nH]c(=S)[nH]c3nc2c1 48.8%
CC(C)CC[n+]1ccn(C2=C([O-])c3ccccc3C(=O)/C2=N\S(=O)(=O)c2ccccc2)c1 34.1%
c1coc(-c2nc3nc4ccccc4n3nc2-c2ccco2)c1 41.5%
COCCNC(=O)Nc1ccc2nc(-c3ccco3)c(-c3ccco3)nc2c1 26.5%

inhibition, inactive:
CCOC(=O)c1[nH]c2ccccc2c1N=C(C)N(CC)CC 9.46%
CC(=O)Nc1ccc(NC(=O)C2CCCN(S(=O)(=O)c3ccc(Cl)cc3)C2)cc1 (configuration not stated) 4.7%
O=C(Nc1nccs1)C1CCN(S(=O)(=O)c2ccc(Cl)c(C(F)(F)F)c2)CC1 7.86%
CSCCC(NC(=O)COc1ccccc1)C(=O)Nc1ccc(C)cc1 (configuration not stated) 3.02%
CC(C)N(C)C(=O)CCc1nnc(CCc2c[nH]c3ccccc23)o1 1.11%
N#CCC(=O)N/N=C/c1cn(Cc2ccc3ccccc3c2)c2ccccc12 -0.94%
CC(C)CN1CC(C)C(=O)N(c2ccccc2)C1=S (configuration not stated) 0.15%
CN(CC(=O)NCc1ccc2c(c1)OCO2)CC(=O)Nc1ccc(F)c(F)c1F 7.36%
COc1ccc(-c2cc3n(n2)CCc2nc4ccccc4n2-3)cc1 1.18%
CN1/C(=c2/s/c(=C3/C(=O)N(c4ccccc4)NC3=Nc3ccccc3)n(C)c2=O)C(C)(C)c2ccccc21 6.84%
CC(C)C(=O)Nc1oc(-c2ccccc2)cc1C#N 1.75%
COc1cc(OC)cc(-c2c(C#Cc3ccsc3)c3cc(-c4ccc(SC)cc4)ccc3n2C)c1 11.8%
COCCNC(=S)Nc1cc(S(=O)(=O)N2CCOCC2)ccc1N1CCCCC1 7.35%
COc1ccc(S(=O)(=O)/N=C2\C=C(NS(=O)(=O)c3ccccc3)C(=O)c3ccccc32)cc1 -2.66%
Cc1c(C(=O)O)nnn1-c1nonc1N 3.33%
COc1ccc(NC(=O)CCCC(=O)c2ccccc2)cc1 -0.24%
COc1ccccc1C(=O)N(Cc1ccc(C)o1)C1CCS(=O)(=O)C1 (configuration not stated) 4.66%
O=c1[nH]cccc1-c1nc2ccccc2n1Cc1ccc(Cl)cc1 6.48%
O=C(NNc1ccccc1Cl)C(O)(c1cccc(C(F)(F)F)c1)c1cccc(C(F)(F)F)c1 8.34%
O=C(Nc1ccc(Br)cc1)C1CCC(=O)N1Cc1ccccc1Cl (configuration not stated) 7.1%
Cn1c(Cc2cccs2)nnc1SCC(=O)Nc1ccccc1 10.8%
COc1ccc(C2=NS(=O)(=O)N(C)C(C(=O)N(C)Cc3ccccc3)=C2)cc1 9.43%
COc1cc(NC(=O)COC(=O)c2ccc([N+](=O)[O-])s2)cc(OC)c1OC 23.3%
CC(NCC(=O)Nc1ccccc1C(=O)NC1CC1)c1ccccc1Cl (configuration not stated) 3.15%
CN(C1CCS(=O)(=O)C1)S(=O)(=O)c1ccc2ccccc2c1 (configuration not stated) 3.01%
CCCCNC(=O)N(O)C1N(/N=C/c2ccccc2O)C(=S)SC1(C)C (configuration not stated) -1.86%
COc1ccc(CN(Cc2ccco2)S(=O)(=O)c2ccc(S(=O)(=O)N3CCCC3)cc2)cc1 4.29%
CCC(=O)NCc1cc(-c2nn(C)c(=O)c3ccccc23)ccc1OC -3.52%
CCOc1cccc(/C=N/N2C(=O)CSC2=S)c1O 13.7%
COc1ccc(NC(=O)C(Br)C(C)C)cc1 (configuration not stated) 3.86%
COc1ccccc1NS(=O)(=O)N(C)C -5.67%
Cc1ccc(C)c(NC(=O)COC(=O)CSc2ccccc2)c1 1.73%
CCn1ncc(C2=NOC(C(=O)Nc3ccccc3C(=O)OC)C2)c1C (configuration not stated) 9.12%
CCN1C(=O)[C@H]2[C@@H](c3ccc(SC4CCCCC4)c(OC)c3)N[C@@](Cc3ccccc3)(C(=O)OC)[C@H]2C1=O -5.41%
O=C(CCCC(=O)N(CC(=O)NC1CCCC1)Cc1ccccc1Cl)Nc1ccccn1 7.22%
CCOC(=O)CCCNC(=O)COC(=O)c1cc(Br)c(Br)s1 -2.8%
CCCCCC(=O)Nc1ccc(-c2cn3cccnc3n2)cc1 8.1%
CCCc1ccc(OCC(O)CN2CCN(C(=O)OCC)CC2)cc1 (configuration not stated) -2.88%
COc1ccc(N(CC(=O)NCC2CCCO2)C(=O)CCC(=O)Nc2nccs2)c(OC)c1 (configuration not stated) 2.48%
Clc1cc(NC2CCCCC2)ncn1 6.06%
COC(=O)C1=C(C)NC(=O)/C1=C/c1ccc(CNS(=O)(=O)c2ccc(C)cc2)o1 10.7%
CN(C)CCN=c1cc(-c2ccccc2)oc2ccc(Cl)cc12 5.11%
CC(C)(C)NC(=O)NC(=O)CN1CCC(Cc2ccccc2)CC1 0.05%
CCN(CC)S(=O)(=O)N1CCC(C(=O)NC(C)CCc2ccccc2)CC1 (configuration not stated) 9.79%

Source: PubChem BioAssay AID492972 (The Scripps Research Institute Molecular Screening Center, 2010)
